# What was measured:
# Test in all cases: PBM binding z-score (relative to random genomic background probes); higher = stronger binding; sequences stand for … in GC…GCGATTGACAGCGTAGAATGAAGG
# [1] = system: PPARg:RXRa DBDmut IVT, anti-RXR (DBD mutation: RXRa K156A/R161A, NR concentration 270 nM, RXRa partner concentration 90 nM)
# Method in brief: (§1)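 Binding buffer was PBS pH 7.4 with 2% milk, 0.02% Triton X-100, 1 mM DTT, 0.2 mg/mL BSA and 0.4 mg/ml salmon testes DNA. In it, ligand-free nuclear receptor dimers were incubated 1 h on custom Agilent 4×180K protein-binding microarrays carrying double-stranded probes. Antibodies against each partner (one per run) detected binding, and z-scores were calculated against random background probes after regression normalization of scanned fluorescence.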
# [2] = system: PPARg:RXRa IVT, anti-PPARg (NR concentration 270 nM, RXRa partner concentration 90 nM)
# Method in brief: as §1
# [3] = system: PPARg DBDmut:RXRa IVT, anti-PPARg (DBD mutation: PPARg1 K132A/R137A, NR concentration 270 nM, RXRa partner concentration 90 nM)
# Method in brief: as §1
# [4] = system: PPARg DBDmut IVT, anti-PPARg (DBD mutation: PPARg1 K132A/R137A, NR concentration 270 nM)
# Method in brief: as §1
# [5] = system: PPARg homodimer (NR concentration 180 nM)
# Method in brief: as §1
# [6] = system: PXR:RXRa (NR concentration 270 nM, RXRa partner concentration 90 nM)
# Method in brief: as §1
# [7] = system: PXR homodimer (NR concentration 270 nM)
# Method in brief: as §1
# [8] = system: RARa:RXR (NR concentration 270 nM, RXRa partner concentration 90 nM)
# Method in brief: as §1
# [9] = system: RARa homodimer (NR concentration 270 nM)
# Method in brief: as §1
# [10] = system: RARb:RXRa (NR concentration 270 nM, RXRa partner concentration 90 nM)
# Method in brief: as §1
Sequence,PBM binding z-score [1],PBM binding z-score [2],PBM binding z-score [3],PBM binding z-score [4],PBM binding z-score [5],PBM binding z-score [6],PBM binding z-score [7],PBM binding z-score [8],PBM binding z-score [9],PBM binding z-score [10]
TCATATAGGTAAAAAGGTGAAAGTCCGTAAGTTA,4.17,4,0.729,0.649,1.85,1.4,0.696,2.87,1.81,2.03
GGTGCTAGGTCAGGTTGGTCAGCTAACGGGTACG,2.64,3.08,-0.502,-0.0479,1.8,0.63,0.481,1.2,1.12,3.56
CCAGACAGGTGAAAGGTAACGCAGTCTGGTACGC,2.46,3.24,-0.31,0.017,1.67,0.869,-0.124,2.01,0.457,1.47
GCAGACATGTGAAACGCAGGTAACTCAGGGTGGC,-0.934,-0.641,-0.654,-1.35,-1.78,-0.925,-0.866,-0.472,-0.769,-0.383
CCTCGGAGGACAACAGGAGGCCAGAGCTGCCAGA,-0.393,-0.707,-0.633,-1.31,-0.602,-0.549,-0.283,-0.45,-0.398,1.07
ACTAGCAGGCCAATTTTGGGTCACTCAAACAAAG,1.13,1.84,0.126,-0.427,0.323,0.759,-0.305,1.38,-0.793,1.45
CCAACTAGGTCACCGGAAGGTCAAAGTCCGCATG,8.42,8.36,0.902,1.2,9.32,6.17,2.46,7.7,4.05,5.15
ATCCAAAGGTCGACGAGGTGAGTATACACCGTTT,0.48,2.51,0.787,0.209,1.99,3.05,0.52,3.62,0.92,4.07
GCTAGTTGGTCAGTAAAAGGTCACACATCGGTCG,1.75,2.98,0.0513,0.435,4.49,4.7,1.49,5.23,2.58,4.26
ATCTCTAGGTAACAAGTTGAGTGAAAGAGAGGAC,3.42,2.71,1.43,1.04,0.666,0.294,0.569,0.445,1.29,0.64
TAGCCTAGGTCAGATCGGACCAGTATACGCTATA,0.812,1.36,0.21,0.399,0.0652,0.377,-0.37,1.48,-0.814,2.85
TCTATTACTTGAAGGGCAACCGACGAGTCCGTTT,2.52,0.782,1.07,1.12,0.761,1.01,0.901,1.02,1.4,1.59
ACAGACAGATGATGAAGGTAACTCAGGCTATCAT,-0.169,-0.00444,1.17,0.707,0.677,-0.0799,0.468,0.101,0.591,0.13
CCGACTGGGGCCAGGTTACCATAACGCACAGCCA,-0.238,-0.22,-1.52,-1.47,0.249,-0.136,-0.0661,0.176,-0.0137,0.996
AGTCTAAGTTCACTAGGTAACGTAAGATTCAGCT,2.75,3.66,0.895,1.1,1.24,3.63,4.11,1.93,0.914,3.58
TCTTGTAGATCTAGCAGGTTAAGAAAGCCTGAGT,1.5,0.0743,0.126,0.6,-0.214,0.527,0.101,0.57,0.175,0.0972
CCTGCTAGGTCATGGTCAGCTATTCTACAGTATG,4.23,3.4,-0.449,-0.223,2.13,1.28,-0.498,2.3,-0.317,3.95
CGAACGAGGACATGAGTTGATAGCAAATGCCGAT,0.314,0.0195,0.334,-0.107,0.0836,-0.249,0.0683,-0.232,0.565,0.496
GATACAGGGTCAAGGCCGGAGTACGCGTATTGAT,2.69,3.81,-0.0401,0.122,1.8,3.56,0.0329,4.01,0.567,4.55
CCTGCTAGGTCAATGGTCAGATAAAGCAGCTCGC,4.27,4,-0.328,-0.659,1.01,0.646,-0.497,1.44,0.218,3.65
ATACCAAGGTGATCGTGAGGTCGTTTATACTAAC,0.676,1.12,0.496,0.607,0.889,3.27,2.05,2.19,0.982,1.51
GGAACGAGGGCATTTGAGTTGATAGCATGGCGAT,2.97,2.01,-0.643,-0.444,0.183,4,2.08,0.869,-0.446,1.96
TCAAATAGGTAATACAGGTGAAAGTCGGCATCTA,3.6,2.94,1.25,1.14,0.815,0.771,0.46,0.82,1.66,0.777
GCGGCTGGGGCAAAGCAGGTTACCATAAGGTTGG,0.344,0.597,-2.01,-1.49,-0.191,0.338,-0.584,0.776,-1.18,1.07
